Test results from PubChem BioAssay AID624330 (Southern Research Specialized Biocontainment Screening …, 2012).
Screen size: about 340,000 compounds; about 2,100 (0.62%) were called active.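 Rule for the calls: active = first-screen hits whose inhibition reached a set limit at any dose in the follow-up dose series; inconclusive = inhibition above the set first-screen limit but never retested; inactive = the rest.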 These entries were drawn from the full list. Results with a measured potency or affinity are listed apart.

target: Rac GTPase-activating protein 1 (Homo sapiens) (UniProt Q9H0H5); assay: MgcRacGAP GTPase-activating activity inhibitors, confirmation, biochemical, ADP Hunter fluorescence, primary and confirmatory (AID 624330); conditions: MgcRacGAP-stimulated Rac1 GTP hydrolysis, at 30 µM, stronger effect = higher value, GST-tagged Rac1 F28L mutant substrate;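 note: fluorescence reports GDP produced by GAP-driven GTP hydrolysis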
Sequence (Q9H0H5 whole entry, looked up): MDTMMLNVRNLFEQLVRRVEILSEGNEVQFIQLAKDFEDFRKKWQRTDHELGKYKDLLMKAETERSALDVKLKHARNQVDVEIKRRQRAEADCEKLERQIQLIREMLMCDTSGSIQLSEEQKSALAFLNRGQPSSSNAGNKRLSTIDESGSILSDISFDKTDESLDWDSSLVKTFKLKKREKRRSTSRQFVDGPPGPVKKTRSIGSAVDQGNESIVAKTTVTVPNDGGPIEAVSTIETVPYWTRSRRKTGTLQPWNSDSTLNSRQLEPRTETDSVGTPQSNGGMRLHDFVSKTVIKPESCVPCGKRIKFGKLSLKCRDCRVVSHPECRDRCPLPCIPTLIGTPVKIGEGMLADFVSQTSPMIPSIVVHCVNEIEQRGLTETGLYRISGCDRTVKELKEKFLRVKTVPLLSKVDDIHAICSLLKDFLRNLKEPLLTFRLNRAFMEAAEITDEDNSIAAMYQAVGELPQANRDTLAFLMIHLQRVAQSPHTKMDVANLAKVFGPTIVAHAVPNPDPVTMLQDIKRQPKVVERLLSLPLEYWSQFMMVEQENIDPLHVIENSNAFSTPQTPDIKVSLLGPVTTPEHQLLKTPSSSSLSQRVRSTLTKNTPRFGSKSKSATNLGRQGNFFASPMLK

inhibition, inactive:
CC1(C)CC(=O)C=C(NCCN2CCN(C(=S)Nc3ccccc3)CC2)C1 7.52%, Cc1ccc(NS(=O)(=O)c2ccc3c(c2)NC(=O)C(C)C(=O)N3)c(Br)c1 (stereo unspecified) -1.09%, Cc1onc(-c2ccccc2)c1C(=O)c1c[nH]c(C(=O)NCc2ccccn2)c1 3.33%, c1ccc(NN(Cc2ccccn2)c2ccccc2)cc1 -6.65%, O=C(CCC(=O)c1cccs1)Nc1ncccc1O 11.4%, CCOC(CCNC(=O)c1cn(CC(C)C)c(=O)c2c1c1ccccc1n2C)OCC 17.2%, CC(=O)Nc1cccc(Oc2cc(C#N)c(C#N)cc2N2CCCCCC2)c1 5.07%, O=C(CNC1CCCCC1)Nc1ccc(Cl)cc1 1.58%, CC1CCCCN1CC(=O)Nc1ccc(Oc2ccccc2)cc1 (stereo unspecified) 9.36%, CC1CCCCN1CC(=O)Nc1ccc2c(c1)OCO2 (stereo unspecified) 31%, O=C(CN1CCN(c2ccccc2)CC1)Nc1ccc2c(c1)OCCO2 0.3%, O=C(CNCc1ccccc1Cl)Nc1ccc2c(c1)OCCO2 29.9%, O=C(CSCc1ccc(Cl)cc1)Nc1ccc2c(c1)OCCO2 5.15%, O=C(CNC1CCCC1)Nc1ccc(S(=O)(=O)N2CCCCC2)cc1 3.94%, O=C(CN1CCN(c2ccc(F)cc2)CC1)Nc1ccc2c(c1)OCCO2 9.33%, CCC(=O)Nc1ccc(NC(=O)CSc2nnnn2CC)cc1C 6.52%, CCOC(=O)COc1ccc(S(=O)(=O)N2CCN(c3ccccc3)CC2)cc1 8.59%, O=C(CSc1nnc(-c2ccccc2)c(-c2ccccc2)n1)Nc1ccc(Br)cn1 4.25%, Cn1c(=O)[nH]c(=O)c2c1nc(Br)n2C/C=N/Nc1ccccc1 3.62%, COc1ccc(N(CC(=O)Nc2ccc3c(c2)OCCO3)S(=O)(=O)c2cccnc2)cc1 -11.8%, CC(=O)c1ccc(S(=O)(=O)NCCC(=O)NCCc2c[nH]c3ccccc23)cc1 3.35%, CCCCOC(=O)C1=C(C)Nc2ncnn2C1c1ccc(OC)c(OC)c1OC (stereo unspecified) 0.42%, COc1ccccc1N1CCN(Cc2cc3c(cc2Br)OCCO3)CC1 2.26%, O=C(CNCC1CCCO1)Nc1ccccc1N1CCOCC1 (stereo unspecified) 22%, COc1ccc(N2CCN(Cc3cc4c(cc3Br)OCCO4)CC2)cc1 4.68%, O=C(CN1CCCCC1)Nc1ccccc1 -4.92%, O=C(CNC1CCCCCC1)Nc1ccccc1N1CCCCC1 8.73%, O=C(CN1CCCCCC1)Nc1ccc(Br)cc1 5.51%, Cc1ccc(NC(=O)c2cnccn2)cc1S(=O)(=O)N1CCCCCC1 6.35%, COc1ccc(-c2nc(NC3=NCCCCC3)sc2C)cc1 6.19%, CCCNC(=O)c1onc(CSc2ccc(Cl)cc2)c1C(=O)NCC1CC1 7.59%, COC(=O)c1ccc(NC(=O)c2cn(-c3ccccc3)nc2-c2ccncc2)cc1 -0.99%, CN(C)c1ccc2c3c(ccc(N(C)C)c13)COC2 -1.08%, CN=Cc1nc(-c2ccccc2)oc1O 10.2%, CC(C)(C)N=Cc1cc(-c2ccccc2)sc1O 7.65%, CCCn1c(N2CCN(C(=O)N3CCCCC3)CC2)nc2ccccc21 -9.24%, C#CCOCCOCCOCCNc1nc(N2CCN(C(=O)C([C@@H](C)O)n3cc([C@@H](N)CCCCN)nn3)CC2)nc(N2CCN(C(=O)[C@H](CCCCN)n3cc([C@@H](N)CC(N)=O)nn3)CC2)n1 (stereo partly specified) 30.2%, C#CCOCCOCCOCCNc1nc(N2CCOCC2)nc(N2CCN(C(=O)[C@H](CCCCN)n3cc(CN)nn3)CC2)n1 20.9%, C#CCOCCOCCOCCNc1nc(N2CCN(C(=O)C([C@@H](C)O)n3cc([C@@H](N)CCCCN)nn3)CC2)nc(N2CCN(C(=O)C([C@@H](C)O)n3cc([C@@H](N)CCCCN)nn3)CC2)n1 (stereo partly specified) 27.4%, C#CCOCCOCCOCCNc1nc(N2CCN(C(=O)CCCCCCCCCCNC(=O)[C@@H](CCSC)n3cc(CCO)nn3)CC2)nc(N2CCN(C(=O)CCCCCCCCCCNC(=O)[C@H](CCC(=O)O)n3cc(CCCCCN)nn3)CC2)n1 8.01%, C#CCOCCOCCOCCNc1nc(N2CCN(C(=O)[C@H](CCC(=O)O)n3cc([C@@H](N)CCCCN)nn3)CC2)nc(N2CCN(C(=O)[C@H](CCC(=O)O)n3cc([C@@H](N)CCCCN)nn3)CC2)n1 3.63%, C#CCOCCOCCOCCNc1nc(N2CCN(C(=O)[C@H](CCCCN)n3cc(CN)nn3)CC2)nc(N2CCN(C(=O)[C@H](CCC(=O)O)n3cc(CN)nn3)CC2)n1 10.3%, C#CCOCCOCCOCCNc1nc(N2CCN(C(=O)CCCCCCCCCCNC(=O)[C@@H](CCSC)n3cc(CCO)nn3)CC2)nc(N2CCN(C(=O)CCCCCCCCCCNC(=O)[C@H](CCSC)n3cc(CCO)nn3)CC2)n1 -2.72%, C#CCOCCOCCOCCNc1nc(N2CCN(C(=O)[C@H](CCC(=O)O)n3cc(CN)nn3)CC2)nc(N2CCN(C(=O)[C@H](CCCCN)n3cc([C@@H](N)CC(N)=O)nn3)CC2)n1 8.54%, COc1ccc(S(=O)(=O)N2CCN(c3ncccn3)CC2)cc1 -2.15%, COc1ccc(NC(=O)c2ccc(N3CCCC3=O)cc2)cc1Cl -8.17%, Cc1ccc(SCC(=O)Nc2ccc(N3CCOCC3)cc2)cc1 9.38%, Cc1ccc(Cn2ccc(NC(=O)c3noc4c3CCCC4)n2)cc1 -0.93%, Cc1cc(C(F)(F)F)nn1Cc1n[nH]c(=S)n1Cc1ccccc1 8.02%, CCC(O)CNC(=O)NC(=C(Cl)Cl)c1ccc(C)c(F)c1 (stereo unspecified) -0.09%, O=C(N/N=C\c1cccc(Cl)c1)c1n[nH]c2c1CCCC2 2.96%, CCOC(=O)CNC(=O)C(=O)c1c(O)[nH]c2ccccc12 15.3%, Cc1ccc2c(COC(=O)C34CC5CC(CC(C5)C3)C4)cc(=O)oc2c1 0.94%, Cc1ccc(NCC(=O)c2ccccc2)cc1Cl 3.37%, Cc1ccc(S(=O)(=O)NC(=O)Nc2ccc(F)c(F)c2)cc1 8.4%, COc1cc(NC(=O)NS(=O)(=O)c2ccc(C)cc2)cc(OC)c1 4.34%, COc1ccc(N2CCN(CC(=O)c3c[nH]c4ccccc34)CC2)cc1 -4.34%, CNC(=O)CSc1nc2sccc2c(=O)n1-c1ccccc1 4.24%, CCN(CC)C(=O)CSc1nc(N)c(C(=O)Nc2ccc(OC)cc2)s1 14%, COc1ccc(NC(=O)CSc2nc(N)c(C(=O)Nc3ccc(N(C)C)cc3)s2)cc1 16.4%, Cc1nnc(SCC(=O)Nc2nccs2)s1 1.9%, CN(C)c1ccc(NC(=O)c2sc(SCC(=O)Nc3ccc(Br)cc3)nc2N)cc1 10.8%, Cc1cc(C)cc(OCC(=O)OCC(=O)NC2CC2)c1 -3.46%, CC(C)C(O)(C#CCN1CCCCC1)c1ccccc1 (stereo unspecified) -1.57%, Cc1ccc(NC(=O)CSCC(=O)Nc2nnc(C3CC3)s2)cc1 7.27%, CCOC(=O)c1c(C)n(-c2ccc(C)cc2)c2ccc(OCC(O)CN3CCN(C)CC3)cc12 (stereo unspecified) 5.99%, CCOC(=O)c1c(C)n(-c2ccc(C)cc2)c2ccc(OCC(O)CNCCCO)cc12 (stereo unspecified) 14.9%, O=C(COC(=O)c1cc(=O)[nH]c(=O)[nH]1)NCc1ccccc1 3.71%, O=C(Nc1nnc(-c2ccncc2)s1)C1CCCO1 (stereo unspecified) 2.37%, CC(C)CN(C(=O)COC(=O)c1cc(=O)[nH]c2ccccc12)c1c(N)n(Cc2ccccc2)c(=O)[nH]c1=O 4.11%, OC(CNCCc1ccccc1)COc1ccc(OCC(O)CNCCc2ccccc2)cc1 (stereo unspecified) 8.04%, COc1ccc(CNCC(O)COc2ccc(C(C)(C)c3ccccc3)cc2)cc1 (stereo unspecified) 26.6%, CCOc1ccc(OCC(O)CNC2CCN(Cc3ccccc3)CC2)cc1 (stereo unspecified) 7.46%, CC(C)(c1ccccc1)c1ccc(OCC(O)CN2CCCC2)cc1 (stereo unspecified) 9.77%, CCCCCC(=O)C(=O)c1ccc(O)cc1O -2.38%, O=C(NNC(=O)c1cccnc1)NC1CCCCC1 7.92%, CSc1cccc(NS(=O)(=O)c2cc(Br)cnc2N)c1 -1.74%, O=C(Nc1ccc(N2CCCCCC2)cc1)c1ccccc1Cl 20.3%, CC(=O)N1CCN(c2ccc(NC(=O)c3ccccc3C)cc2)CC1 9.24%, O=C(Nc1ccc(N2CCCCC2)cc1)c1ccccc1 36.6%, O=C(Nc1ccc(N2CCCCC2)cc1)c1ccc(F)cc1 4.29%, CC(c1ccncn1)N(C)C(=O)c1ccc2oc(Cc3ccccc3)nc2c1 (stereo unspecified) 6.98%, CC1CCCCC1NC(=O)CN(C)S(=O)(=O)c1cccc2nsnc12 (stereo unspecified) 9.08%, COc1cc(/C=N/NC(=S)NCC2CCCO2)cc(OC)c1OC (stereo unspecified) 7.93%, COc1ccc(/C=N/NC(=O)C(=O)N2CCCC2)cc1OC 7.5%, COc1ccc(/C=N/NC(=S)NCC2CCCO2)cc1 (stereo unspecified) 5.53%, CCOc1ccc(/C=N/NC(=O)CN2CCCCC2)cc1OCC 10.1%, S=C(NCc1ccco1)N/N=C/c1ccncc1 2.98%, CCCOc1ccc(/C=N/NC(=O)CN2CCCCC2)cc1OCC 0.56%, S=C(NCc1ccco1)N/N=C/c1ccc(Cl)cc1 17.1%, COc1ccc(/C=N/NC(=O)C(=O)N2CCCCCC2)cc1O 11.9%
